Out of some 5,500 compounds screened, about 2,000 (36%) were called active. Inconclusive results (about 18%) are left out. Cut-off read from the data, not from the text of the source: active = normalized growth mostly below about 0.91 (no sharp cut-off); inconclusive = no clear call, values can overlap the other calls; inactive = mostly above about 0.92. The list shows a part of the results.
Assay: chemical genetic growth profiling, strain panel (AID 1159580);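 note: tested at 20 µM; growth read once vehicle control cultures reached saturation at 30 °C; 1 = growth at the plate median or of vehicle wells; lower values mean less growth of the strain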
Settings: growth OD

Measured: normalized growth

CCCCCCCCCc1ccc(O)cc1
inactive: S. cerevisiae deletion strains, locus YKL068W, active compounds read low 0.964 | S. cerevisiae deletion strains, locus YOL012C, strain htz1 0.624 | S. cerevisiae deletion strains, locus YPR141C, strain kar3, active compounds read low 0.992
active: S. cerevisiae deletion strains, locus YJR075W, strain HOC1, active compounds read low 0.256 | S. cerevisiae deletion strains, locus YKL009W, strain mrt4, active compounds read low 0.616 | S. cerevisiae deletion strains, locus YKL085W, strain MDH1 (second series), active compounds read low 0.311 | S. cerevisiae deletion strains, locus YKL085W, strain MDH1, active compounds read low 0.311 | S. cerevisiae deletion strains, locus YKL160W, strain elf1, active compounds read low 0.0913 | S. cerevisiae deletion strains, locus YKL190W, strain CNB1, active compounds read low 0.139 | S. cerevisiae deletion strains, locus YKR001C, strain vps1, active compounds read low 0.352 | S. cerevisiae deletion strains, locus YKR026C, strain gcn3, active compounds read low 0.0658 | S. cerevisiae deletion strains, locus YKR091W, strain srl3, active compounds read low 0.0785 | S. cerevisiae deletion strains, locus YLL001W, strain dnm1, active compounds read low 0.0778 | S. cerevisiae deletion strains, locus YLL026W, active compounds read low 0.0571 | S. cerevisiae deletion strains, locus YLL041C, strain sdh2, active compounds read low 0.0651 | S. cerevisiae deletion strains, locus YLR027C, strain aat2, active compounds read low 0.0531 | S. cerevisiae deletion strains, locus YLR039C, strain RIC1, active compounds read low 0.106 | S. cerevisiae deletion strains, locus YLR058C, strain SHM2, active compounds read low 0.136 | S. cerevisiae deletion strains, locus YLR102C, strain apc9, active compounds read low 0.901 | S. cerevisiae deletion strains, locus YLR113W, strain HOG1, active compounds read low 0.117 | S. cerevisiae deletion strains, locus YLR221C, strain rsa3, active compounds read low 0.0526 | S. cerevisiae deletion strains, locus YLR258W, strain gsy2, active compounds read low 0.062 | S. cerevisiae deletion strains, locus YLR262C, strain YPT6 (second series), active compounds read low 0.0891 | S. cerevisiae deletion strains, locus YLR262C, strain YPT6, active compounds read low 0.139 | S. cerevisiae deletion strains, locus YLR268W, strain sec22, active compounds read low 0.74 | S. cerevisiae deletion strains, locus YLR320W, strain mms22, active compounds read low 0.071 | S. cerevisiae deletion strains, locus YLR330W, strain CHS5, active compounds read low 0.321 | S. cerevisiae deletion strains, locus YLR342W, strain FKS1 (second series), active compounds read low 0.102 | S. cerevisiae deletion strains, locus YLR342W, strain FKS1, active compounds read low 0.0664 | S. cerevisiae deletion strains, locus YLR357W, strain rsc2, active compounds read low 0.148 | S. cerevisiae deletion strains, locus YLR370C, strain arc18, active compounds read low 0.0667 | S. cerevisiae deletion strains, locus YLR371W, strain rom2, active compounds read low 0.622 | S. cerevisiae deletion strains, locus YLR384C, strain iki3, active compounds read low 0.0786 | S. cerevisiae deletion strains, locus YLR418C, strain cdc73, active compounds read low 0.323 | S. cerevisiae deletion strains, locus YML016C, strain PPZ1, active compounds read low 0.191 | S. cerevisiae deletion strains, locus YML032C, strain rad52, active compounds read low 0.497 | S. cerevisiae deletion strains, locus YML120C, strain ndi1, active compounds read low 0.0538 | S. cerevisiae deletion strains, locus YML124C, strain tub3, active compounds read low 0.908 | S. cerevisiae deletion strains, locus YMR058W, strain fet3, active compounds read low 0.0622 | S. cerevisiae deletion strains, locus YMR078C, strain ctf18, active compounds read low 0.611 | S. cerevisiae deletion strains, locus YMR125W, strain sto1, active compounds read low 0.0742 | S. cerevisiae deletion strains, locus YMR129W, active compounds read low 0.0704 | S. cerevisiae deletion strains, locus YMR205C, strain PFK2, active compounds read low 0.0794 | S. cerevisiae deletion strains, locus YMR223W, strain ubp8, active compounds read low 0.558 | S. cerevisiae deletion strains, locus YMR231W, strain pep5, active compounds read low 0.0903 | S. cerevisiae deletion strains, locus YMR263W, strain SAP30, active compounds read low 0.099 | S. cerevisiae deletion strains, locus YMR307W, strain GAS1, active compounds read low 0.121 | S. cerevisiae deletion strains, locus YNL067W, strain RPL9B, active compounds read low 0.254 | S. cerevisiae deletion strains, locus YNL071W, strain lat1, active compounds read low 0.0615 | S. cerevisiae deletion strains, locus YNL128W, strain TEP1, active compounds read low 0.119 | S. cerevisiae deletion strains, locus YNL153C, strain GIM3, active compounds read low 0.117 | S. cerevisiae deletion strains, locus YNL183C, strain NPR1, active compounds read low 0.00185 | S. cerevisiae deletion strains, locus YNL209W, strain ssb2, active compounds read low 0.0648 | S. cerevisiae deletion strains, locus YNL233W, strain BNI4, active compounds read low 0.0815 | S. cerevisiae deletion strains, locus YNL248C, strain rpa49, active compounds read low 0.076 | S. cerevisiae deletion strains, locus YNL250W, strain rad50, active compounds read low 0.734 | S. cerevisiae deletion strains, locus YNL271C, strain bni1, active compounds read low 0.749 | S. cerevisiae deletion strains, locus YNL298W, strain CLA4, active compounds read low 0.437 | S. cerevisiae deletion strains, locus YNL307C, strain MCK1, active compounds read low 0.292 | S. cerevisiae deletion strains, locus YNL322C, strain KRE1 (second series), active compounds read low 0.11 | S. cerevisiae deletion strains, locus YNL322C, strain KRE1, active compounds read low 0.167 | S. cerevisiae deletion strains, locus YNR049C, strain mso1, active compounds read low 0.0733 | S. cerevisiae deletion strains, locus YNR052C, strain pop2, active compounds read low 0.538 | S. cerevisiae deletion strains, locus YOL006C, strain TOP1, active compounds read low 0.217 | S. cerevisiae deletion strains, locus YOL147C, strain pex11, active compounds read low 0.444 | S. cerevisiae deletion strains, locus YOR001W, strain rrp6, active compounds read low 0.0626 | S. cerevisiae deletion strains, locus YOR061W, strain CKA2, active compounds read low 0.102 | S. cerevisiae deletion strains, locus YOR069W, strain VPS5, active compounds read low 0.217 | S. cerevisiae deletion strains, locus YOR070C, strain gyp1, active compounds read low 0.063 | S. cerevisiae deletion strains, locus YOR080W, strain dia2, active compounds read low 0.0669 | S. cerevisiae deletion strains, locus YOR083W, strain WHI5, active compounds read low 0.0608 | S. cerevisiae deletion strains, locus YOR106W, strain vam3, active compounds read low 0.0604 | S. cerevisiae deletion strains, locus YOR136W, strain idh2, active compounds read low 0.758 | S. cerevisiae deletion strains, locus YOR144C, strain elg1, active compounds read low 0.553 | S. cerevisiae deletion strains, locus YOR184W, strain ser1, active compounds read low 0.506 | S. cerevisiae deletion strains, locus YOR231W, strain MKK1, active compounds read low 0.101 | S. cerevisiae deletion strains, locus YOR265W, strain rbl2, active compounds read low 0.0564 | S. cerevisiae deletion strains, locus YOR270C, strain vph1, active compounds read low 0.102 | S. cerevisiae deletion strains, locus YOR290C, strain snf2, active compounds read low 0.0652 | S. cerevisiae deletion strains, locus YOR316C, strain cot1, active compounds read low 0.799 | S. cerevisiae deletion strains, locus YPL051W, strain arl3, active compounds read low 0.0626 | S. cerevisiae deletion strains, locus YPL055C, strain LGE1, active compounds read low 0.1 | S. cerevisiae deletion strains, locus YPL078C, strain atp4, active compounds read low 0.0621 | S. cerevisiae deletion strains, locus YPL106C, strain sse1, active compounds read low 0.0816 | S. cerevisiae deletion strains, locus YPL240C, strain hsp82, active compounds read low 0.0552 | S. cerevisiae deletion strains, locus YPL241C, strain CIN2, active compounds read low 0.219 | S. cerevisiae deletion strains, locus YPL256C, strain CLN2, active compounds read low 0.109 | S. cerevisiae deletion strains, locus YPR119W, strain clb2, active compounds read low 0.67 | S. cerevisiae deletion strains, locus YPR163C, strain tif3, active compounds read low 0.86 | S. cerevisiae deletion strains, locus YPR167C, strain met16, active compounds read low 0.655 | S. cerevisiae deletion strains, strain wtn01, active compounds read low 0.813 | S. cerevisiae strains, strain wild type, active compounds read low 0.112
